We go through 40 compounds from PubChem BioAssay (NCATS).

SMILES strings stand for the structures. Results filed as inconclusive are left out. Where a call stands in place of a potency, no number is given. Activity calls are given as the source filed them. Calls follow the shape of the dose curve; as a rule, active = well fitted inhibition curve with a large enough effect; inconclusive = small, poorly fitted or top-dose-only effect; inactive = flat fitted curve, though single readings scatter.
Potency is read from the fitted curve at half-maximal effect.

Chain of Glutathione peroxidase 1 (Homo sapiens) (P07203 whole entry, looked up): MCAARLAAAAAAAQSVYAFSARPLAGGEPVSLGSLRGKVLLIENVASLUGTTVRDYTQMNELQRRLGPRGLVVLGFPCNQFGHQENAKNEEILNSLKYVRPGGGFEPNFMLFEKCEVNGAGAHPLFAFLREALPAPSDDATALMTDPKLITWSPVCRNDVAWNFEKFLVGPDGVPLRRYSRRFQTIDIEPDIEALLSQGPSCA

In this assay the target is Glutathione peroxidase 1 (Homo sapiens) (UniProt P07203). The experiment in a line: Primary qHTS Assay for Inhibitors of Recombinant Selenoprotein Glutathione Peroxidase 1 (GPX1) (AID 1845191). Also: nearly all actives have a fitted effect of over 65% in size. The settings on record: recombinant GPX1, GR-coupled NADPH fluorescence, 15 min; series mostly up to 48.8 µM. Put shortly:
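GR-coupled readout: NADPH consumption tracked by fluorescence, ex 340/em 450 nm, at t=0 and after 15 min at RT. Final mix 10 nM GPX1, 1 mM GSH, 0.5 mM CHP, 0.5 mM NADPH, 100 nM GR, 0.01% BSA, following 30 min enzyme–compound preincubation.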
(In general: Quantitative high-throughput screening tests each substance at several concentrations.)
With `O=C(N[C@H]1CCS[C@H]2CCC[C@@H](C(=O)O)N2C1=O)[C@@H](S)Cc1ccccc1`, the Potency was 10.1 µM (active).

On to `Cc1nc2c(C#N)c[nH]n2c(=O)c1C(C)C`, for which the Potency result is “inactive”.

Take `CO[C@H]1C[C@H](O[C@@H]2[C@H](C)O[C@H](O[C@@H]3/C(C)=C/C[C@@H]4C[C@@H](C[C@]5(C=C[C@H](C)[C@@H](C6CCCCC6)O5)O4)OC(=O)[C@@H]4C=C(C)C(O)[C@H]5OC/C(=C\C=C\[C@@H]3C)[C@]54O)C[C@@H]2OC)O[C@@H](C)[C@@H]1O` (stereo not given in full): the Potency entry was “inactive”. In the case of `Fc1ccc(N2CCN(c3nc4ccccc4c4nc(-c5ccccc5)nn34)CC2)cc1`, the Potency entry is “inactive”.

For `Cn1c(/C=C/C(=O)NO)ccc1/C=C/C(=O)c1cccc(F)c1`, the Potency entry is “inactive”. Still for that read-out and setting: under `O=C(O)C1=C(CSc2nnnn2CS(=O)(=O)O)CS[C@@H]2[C@@H](NC(=O)[C@H](O)c3ccccc3)C(=O)N12` stands 11.4 µM (active); under `O=S1(=O)CCN(CN2CCS(=O)(=O)NC2)CN1`, “inactive”. `CC1CCc2c(cc(Br)c(F)c2Br)N1C=O` (stereo not given): the Potency result is “inactive”. Still for that read-out and setting: next, `Cc1ccc2nc(-c3ccc(Cl)c(NC(=O)c4ccc5c(c4)OCCO5)c3)oc2c1`: “inactive”. The same measure, in the same setting: under `CNC(=O)c1ccccc1Oc1nc(Nc2cc(OC)c(OC)c(OC)c2)ncc1Br` stands “inactive”. As for `CC1CCCC(C)N1C(=S)Nc1cccc(C(F)(F)F)c1` (stereo not given), the Potency is 22.7 µM (active).

`Nc1nc(NCc2ccccc2)c2[nH]cnc2n1`: the Potency entry is “inactive”. On the same count and under the same terms, under `COc1ccc(OC)c(N2C(=O)C(Cl)=C(N3CCCCC3)C2=O)c1` stands “inactive”. As for `CCC(=C(CC)c1ccc(OP(=O)(O)O)cc1)c1ccc(OP(=O)(O)O)cc1`, the activity, negative = inhibition was 1.38% [at 0.4 µM] (inactive).

Take `C1CCC[C@H]2CCCN3CC[C@H](CCCCCC[C@@H]4CCCN5CC[C@H](CC1)O[C@H]45)O[C@H]23`: the activity, negative = inhibition was 1.08% [at 0.127 µM] (inactive). Regarding `CC(=O)O[C@]1(C(C)=O)CC[C@H]2[C@@H]3C=C(C)C4=CC(=O)CC[C@@H]4[C@H]3CC[C@@]21C`, the Potency result is “inactive”.

With `COc1cccc(C(c2sc3nc(-c4ccco4)nn3c2O)N2CCN(C)CC2)c1` (stereo not given), the Potency entry was “inactive”. Still for that read-out and setting: next, `C=C1C/C(=C\C=C2/CCC[C@]3(C)[C@@H]([C@H](C)/C=C/C(C)C(C)C)CC[C@@H]23)[C@@H](O)C[C@@H]1O` (stereo not given in full): “inactive”. On the same count and under the same terms, next, `Cc1ccc(-c2nc(-c3cc4cccc(OCc5cccc(C)c5)c4oc3=O)no2)cc1`: “inactive”.

As to `CCNC(=O)CCC/C=C\C[C@@H]1[C@@H](/C=C/[C@@H](O)CCc2ccccc2)[C@H](O)C[C@@H]1O`, the Potency entry was “inactive”. Same read-out and setting: under `Cc1cc(Nc2cccc(Cl)c2)nc2ccc(NC(=O)Cc3cccc(C(F)(F)F)c3)cc12` stands “inactive”; under `CC(=O)CCC1C(=O)N(c2ccccc2)N(c2ccccc2)C1=O`, “inactive”; under `CC(C)c1c(-c2cnn(C(C)(C)C)c2)nc2c(C#N)c[nH]n2c1=O`, “inactive”. On to `CCc1ccccc1N1C(=O)N(Cc2cc(=O)n3ccccc3n2)c2ccccc2S1(=O)=O`, for which the Potency result was “inactive”.

With `OCCN1CCN(C(c2ccc(Cl)cc2Cl)c2sc3nc(-c4ccco4)nn3c2O)CC1` (stereo not given), the Potency result was “inactive”. Same read-out and setting: under `CCc1nc2c(sc3nc4c(cc32)COC(C)(C)C4)c(=O)n1Cc1ccco1` stands “inactive”; under `O=P(O)(O)OC1C(OP(=O)(O)O)C(OP(=O)(O)O)C(OP(=O)(O)O)C(OP(=O)(O)O)C1OP(=O)(O)O` (stereo not given), “inactive”; under `CN(Cc1cccc(N2CCN(C(c3ccccc3)c3ccccc3)CC2)c1)[S+](C)(=O)[O-]`, “inactive”.

Turning to `O=C1[C@@H]2[C@H]3CC[C@H](C3)[C@@H]2C(=O)N1C[C@@H]1CCCC[C@H]1CN1CCN(c2nsc3ccccc23)CC1`, the Potency result was “inactive”. Still for that read-out and setting: next, `CCc1ccc(Nc2c(F)c(F)cc(F)c2F)c(CC(=O)O)c1`: “inactive”; `CC(C)Oc1ccc(-c2c[nH]cc2CN(C)CCN)cc1`: “inactive”; `Cn1cc(C(=O)Cc2ccccc2)cc1/C=C/C(=O)NO`: “inactive”. Still for that read-out and setting: under `C=C1/C(=C\C=C2/CCC[C@@]3(C)C2CC[C@@H]3[C@H](C)/C=C\[C@@H](O)C2CC2)C[C@@H](O)C[C@@H]1O` (stereo not given in full) stands “inactive”; under `Cc1ccc2occ(-c3cc(-c4ccc(F)cc4)nc4c3COc3ccc(F)cc3-4)c(=O)c2c1`, “inactive”. `CCO/N=C(\C(=O)N[C@@H]1C(=O)N2C(C(=O)O)=C(Sc3nc(-c4cc[n+](C)cc4)cs3)CS[C@H]12)c1nsc(NP(=O)(O)O)n1`: the Potency was 4.04 µM (active). Take `Cn1cc(CN2CCN(C(c3ccccc3)c3ccccc3)CC2)cc1C#N`: the Potency result was “inactive”. The same measure, in the same setting: under `Cc1ccc(Nc2ncc(C(=O)N3CCN(c4ccc(F)cc4)CC3)c3ccccc23)cc1Cl` stands “inactive”. Same read-out and setting: next, `O=S(=O)(Nc1cccc(-c2ccc(N3CCOCC3)nn2)c1)c1cc(C(F)(F)F)ccc1Cl`: “inactive”; `CCOC(=O)N[C@@H]1CC[C@@H]2[C@@H](C1)C[C@H]1C(=O)O[C@H](C)C1[C@H]2/C=C/c1ccc(-c2cccc(F)c2)cn1` (stereo not given in full): “inactive”; `COc1ccc(Cl)cc1NC(=O)Nc1cc(C)nc2ccccc12`: “inactive”.
